Records with an inconclusive call do not appear. Active and inactive are the calls of the source. Unless noted, calls come from the whole dose curve; as a rule, active = well fitted curve in the direction sought with a large enough effect in the repeat runs; inconclusive = weak or mixed curves; inactive = no such curve, though single readings can be large; an effect the other way counts as inactive or inconclusive.
Key:
[1] = target: Estrogen receptor (Homo sapiens) (UniProt P03372); experiment: qHTS assay to identify small molecule antagonists of the estrogen receptor alpha (ER-alpha) signaling pathway using the BG1 cell line in the presence of 0.1 nM 17-beta-estradiol (AID 1259244); note: nearly all actives have a fitted effect of over 50% in size; note: potency is the fitted concentration of half-maximal effect
Summary of the method: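 Seeding of stripped-serum-adapted VM7Luc4E2 cells, 24 h attachment, compound transfer, then 0.1 nM final 17beta-estradiol; after 22 h incubation, ONE-Glo reagent and luminescence reading.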

[2] = qHTS assay to identify small molecule phospholipidosis (PLD) inducers (AID 1259344; active = well fitted curve in the direction sought with a large enough effect; an effect the other way counts as inactive or inconclusive)
Summary of the method: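 Read-out is LipidTOX Red fluorescence (ex 595/em 615) imaged in HepG2 cells after 24 h compound exposure at 37 C, with Hoechst nuclear counterstain (ex 352/em 461) allowing per-cell normalisation.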

[3] = qHTS assay to identify small molecule HDAC inhibitors (AID 1259364);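 note: wild-type HCT-116 cells with endogenous class I/II HDAC activity; top concentration of the series differs between compounds; nearly all actives have a fitted effect of over 45% in size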
Summary of the method: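 After a 2 hr compound incubation (37C, 5% CO2), HCT-116 cells seeded at 1,500/well the day before received HDAC-Glo reagent; signal read as luminescence after 30 min at room temperature.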

[4] = qHTS assay to identify small molecule HDAC inhibitors - cell viability counter screen (AID 1259365); note: series mostly up to about 92 µM; nearly all actives have a fitted effect of over 50% in size
Summary of the method: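 HCT-116 wild-type, overnight attachment; 2hr drug exposure, 37C; CellTiter-Glo luminescent ATP readout after 30min RT.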

[5] = qHTS assay to identify small molecule agonists of the sonic hedgehog signaling (Shh) pathway - cell viability counter screen (AID 1259366); note: nearly all actives have a fitted effect of over 50% in size; note: potency is the fitted concentration of half-maximal effect
Summary of the method: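 Compounds in DMSO were pin-transferred onto 3T3 Gli1-Luc cells that had settled 4hr; plates then stood 24hr at 37C and 5% CO2. One hour before the end, CellTiter-Fluor was added and fluorescence recorded.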

[6] = qHTS assay to identify small molecule antagonists of the sonic hedgehog signaling (Shh) pathway - cell viability counter screen (AID 1259367); note: nearly all actives have a fitted effect of over 55% in size; note: potency is the fitted concentration of half-maximal effect
Summary of the method: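 Fluorescence read-out (CellTiter-Fluor, 1 hr at 37C) taken after 23 hr compound treatment of 3T3 Gli1-Luc cells stimulated with conditioned medium. Cells were seeded at 2,000 per well and pre-incubated 4 hr.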

[7] = qHTS assay to identify small molecule agonists of the sonic hedgehog signaling (Shh) pathway (AID 1259368; calls by dose curve;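 note: NIH/3T3-derived 3T3Gli1-Luc cells carrying a stable Gli1-driven firefly luciferase reporter; series mostly up to about 92 µM; nearly all actives have a fitted effect of over 15% in size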)
Summary of the method: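 Stable NIH/3T3 Gli1-Luc reporter clone; 24 hr cpd exposure after a 4 hr settling period; luminescence endpoint.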

[8] = target: Estrogen receptor beta (Homo sapiens) (UniProt Q92731); experiment: qHTS assay to identify small molecule agonists of the estrogen receptor beta (ER-beta) signaling pathway (AID 1259377; active = well fitted activation curve with a large enough effect in the signal ratio in the repeat runs, not every such curve was filed as active; the % refers to the signal ratio)
Summary of the method: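 qHTS in ER-beta-UAS-bla HEK293T cells: 6 hr settling, then 16 hr compound at 37C, then LiveBLAzer substrate 2 h at RT before fluorescence reading.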

[9] = qHTS assay to identify small molecule agonists of the androgen receptor (AR) signaling pathway in the presence of an antagonist - cell viability counter screen (AID 1259379); note: nearly all actives have a fitted effect of over 25% in size; note: potency is the fitted concentration of half-maximal effect
Summary of the method: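 Counter screen for cell viability run in parallel with the AR agonist-mode luciferase assay. MDA-kb2 cells were co-treated with nilutamide (3.0uM final) and compounds, then incubated 16 hr at 37C, and CellTiter-Fluor fluorescence was measured.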

[10] = target: Estrogen receptor (Homo sapiens) (UniProt P03372); experiment: qHTS assay to identify small molecule agonists of the estrogen receptor alpha (ER-alpha) signaling pathway in the presence of an antagonist (AID 1259383; calls by dose curve; note: top concentration of the series differs between compounds; nearly all actives have a fitted effect of over 15% in size)
Summary of the method: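 ER-alpha agonism measured under antagonist challenge: 10.0nM ICI-182,780 (final) plus compound, 15 concentrations, 22hr, VM7Luc4E2 ERE-luciferase cells. Read by luminescence.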

[11] = qHTS assay to identify small molecule antagonists of the androgen receptor (AR) signaling pathway using the MDA cell line in the presence of 0.5 nM R1881 - cell viability counter screen (AID 1259242); note: nearly all actives have a fitted effect of over 45% in size
Summary of the method: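 Human breast carcinoma MDA-kb2 cells, cultured without CO2, receive compounds alongside 0.5 nM (final) R1881 agonist. After 16 hr at 37C, viability is taken as live-cell protease signal.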

[12] = qHTS assay to identify small molecule antagonists of the sonic hedgehog signaling (Shh) pathway (AID 1259369; calls by dose curve; note: nearly all actives have a fitted effect of over 45% in size)
Summary of the method: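 Gli1 transcriptional reporter (firefly Luc) in NIH/3T3 background, conditioned-medium activated. 24hr exposure, luminescence endpoint.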

[13] = qHTS assay to identify small molecule agonists of the estrogen receptor beta (ER-beta) signaling pathway - cell viability counter screen (AID 1259380); note: nearly all actives have a fitted effect of over 30% in size; note: potency is the fitted concentration of half-maximal effect
Summary of the method: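 In this qHTS counter screen, HEK293T cells carrying an ER-beta/UAS beta-lactamase reporter, grown in 2% charcoal-stripped FBS, received compound for 16 hr; ATP-based CellTiter-Glo luminescence was then read after 30 min at room temperature.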

[14] = qHTS assay to identify small molecule agonists or antagonists of the thyroid stimulating hormone receptor (TSHR) signaling pathway - wild type cell line counter screen (AID 1259384; calls by dose curve)
Summary of the method: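 Wild-type Hek293 cells, 800/well, 18 h at 37C, then compound with Ro20-1724 for 30 min RT. cAMP by HTRF (cAMP-d2/anti-cAMP cryptate), 1 h RT, fluorescence read. 15 concentrations, triplicates.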

[15] = target: Thyrotropin receptor (Homo sapiens) (UniProt P16473); experiment: qHTS assay to identify small molecule antagonists of the thyroid stimulating hormone receptor (TSHR) signaling pathway (AID 1259385; calls by dose curve; note: nearly all actives have a fitted effect of over 20% in size)
Summary of the method: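 TSHR-HEK293 cells (800/well) plated 18 h, then compounds with Ro20-1724 and TSH at 1.5 ng/mL final, 30 min at room temperature. cAMP quantified by HTRF (cAMP-d2/anti-cAMP-cryptate, 1 h); 15 concentrations in triplicate.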

[16] = target: Androgen receptor (Homo sapiens) (UniProt P10275); experiment: qHTS assay to identify small molecule antagonists of the androgen receptor (AR) signaling pathway using the MDA cell line in the presence of 0.5 nM R1881 (AID 1259243); note: potency is the fitted concentration of half-maximal effect; nearly all actives have a fitted effect of over 50% in size
Summary of the method: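 Cells: MDA-kb2 (MMTV-luc). Stimulus: 0.5 nM R1881. Time: 16 hr, 37C, no CO2. Detection: ONE-Glo luminescence after 30 min at RT.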

[17] = target: Androgen receptor (Homo sapiens) (UniProt P10275); experiment: qHTS assay to identify small molecule agonists of the androgen receptor (AR) signaling pathway in the presence of an antagonist (AID 1259381; calls by dose curve; note: nearly all actives have a fitted effect of over 15% in size)
Summary of the method: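 AR antagonist background: nilutamide 3.0uM final. Cell line: MDA-kb2, MMTV-driven luciferase, responsive to both AR and GR. Exposure 16hr, 37C, no CO2; ONE-Glo luminescence.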

[18] = qHTS assay to identify small molecule antagonists of the estrogen receptor beta (ER-beta) signaling pathway - cell viability counter screen (AID 1259382); note: series mostly up to about 92 µM; nearly all actives have a fitted effect of over 55% in size
Summary of the method: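 HEK293T ER-beta-UAS-bla, 2% charcoal-stripped FBS; compounds + 1nM E2 16 hr 37C; CellTiter-Glo luminescence, 30 min RT.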

[19] = target: Estrogen receptor beta (Homo sapiens) (UniProt Q92731); experiment: qHTS assay to identify small molecule antagonists of the estrogen receptor beta (ER-beta) signaling pathway (AID 1259378; active = well fitted inhibition curve with a large enough effect in the signal ratio in the repeat runs, not every such curve was filed as active; the % refers to the signal ratio)
Summary of the method: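 ER-beta-UAS-bla HEK293T cells in 2% charcoal-stripped FBS medium treated with compound plus 1nM final 17-beta-estradiol for 16 hr at 37C. Beta-lactamase reporter read by FRET substrate fluorescence after 2 hours at room temperature.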

Measured: Potency

Sequence of Estrogen receptor (Homo sapiens) (P03372 whole entry, looked up): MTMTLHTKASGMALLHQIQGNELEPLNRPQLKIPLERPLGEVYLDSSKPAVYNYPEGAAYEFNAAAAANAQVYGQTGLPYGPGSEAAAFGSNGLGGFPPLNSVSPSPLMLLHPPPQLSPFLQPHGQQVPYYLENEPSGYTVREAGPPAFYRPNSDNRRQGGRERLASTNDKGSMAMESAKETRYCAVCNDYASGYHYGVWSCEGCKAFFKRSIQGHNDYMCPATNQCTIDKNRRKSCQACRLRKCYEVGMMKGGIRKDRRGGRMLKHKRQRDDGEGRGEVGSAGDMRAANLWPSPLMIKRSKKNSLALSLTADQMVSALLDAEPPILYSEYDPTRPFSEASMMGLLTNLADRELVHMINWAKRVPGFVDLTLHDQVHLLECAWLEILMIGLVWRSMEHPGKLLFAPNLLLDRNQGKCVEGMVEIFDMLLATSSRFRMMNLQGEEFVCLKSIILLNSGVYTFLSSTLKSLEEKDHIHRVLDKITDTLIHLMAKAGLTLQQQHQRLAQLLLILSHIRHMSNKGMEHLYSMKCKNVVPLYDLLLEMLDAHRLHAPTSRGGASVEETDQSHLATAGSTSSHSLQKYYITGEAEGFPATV
Sequence of Estrogen receptor beta (Homo sapiens) (Q92731 whole entry, looked up): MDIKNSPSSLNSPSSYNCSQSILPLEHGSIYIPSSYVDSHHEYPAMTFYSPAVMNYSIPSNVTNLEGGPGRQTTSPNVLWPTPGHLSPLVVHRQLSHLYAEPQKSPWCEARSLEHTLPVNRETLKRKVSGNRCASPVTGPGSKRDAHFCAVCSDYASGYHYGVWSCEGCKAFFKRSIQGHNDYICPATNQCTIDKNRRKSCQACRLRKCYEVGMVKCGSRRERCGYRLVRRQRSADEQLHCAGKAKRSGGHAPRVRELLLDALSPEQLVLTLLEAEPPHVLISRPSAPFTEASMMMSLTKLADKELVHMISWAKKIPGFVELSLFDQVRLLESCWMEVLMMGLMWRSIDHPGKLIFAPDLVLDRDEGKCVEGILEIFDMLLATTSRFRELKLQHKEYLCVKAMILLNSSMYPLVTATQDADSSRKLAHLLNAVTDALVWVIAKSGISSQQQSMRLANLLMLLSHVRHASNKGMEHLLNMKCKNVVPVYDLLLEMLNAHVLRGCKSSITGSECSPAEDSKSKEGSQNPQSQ
Sequence of Thyrotropin receptor (Homo sapiens) (P16473 whole entry, looked up): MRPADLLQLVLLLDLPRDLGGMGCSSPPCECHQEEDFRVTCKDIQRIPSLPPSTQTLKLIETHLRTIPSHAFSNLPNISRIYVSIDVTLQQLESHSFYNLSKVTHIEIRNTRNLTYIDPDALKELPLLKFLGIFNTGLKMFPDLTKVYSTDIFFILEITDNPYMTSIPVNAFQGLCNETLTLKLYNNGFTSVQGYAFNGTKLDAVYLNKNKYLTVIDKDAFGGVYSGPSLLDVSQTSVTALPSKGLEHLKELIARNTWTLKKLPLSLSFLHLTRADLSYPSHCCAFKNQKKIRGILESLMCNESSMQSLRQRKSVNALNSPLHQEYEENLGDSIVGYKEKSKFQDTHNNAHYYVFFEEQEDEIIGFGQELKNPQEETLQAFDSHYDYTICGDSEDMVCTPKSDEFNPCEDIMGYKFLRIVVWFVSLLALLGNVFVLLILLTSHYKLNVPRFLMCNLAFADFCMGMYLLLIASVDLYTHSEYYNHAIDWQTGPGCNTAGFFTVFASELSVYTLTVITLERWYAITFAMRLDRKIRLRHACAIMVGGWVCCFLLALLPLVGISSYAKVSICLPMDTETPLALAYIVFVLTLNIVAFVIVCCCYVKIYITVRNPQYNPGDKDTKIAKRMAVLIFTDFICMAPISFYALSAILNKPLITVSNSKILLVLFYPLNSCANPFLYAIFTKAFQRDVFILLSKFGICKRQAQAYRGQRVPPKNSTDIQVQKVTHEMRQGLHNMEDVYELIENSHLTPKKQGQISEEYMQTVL
Sequence of Androgen receptor (Homo sapiens) (P10275 whole entry, looked up): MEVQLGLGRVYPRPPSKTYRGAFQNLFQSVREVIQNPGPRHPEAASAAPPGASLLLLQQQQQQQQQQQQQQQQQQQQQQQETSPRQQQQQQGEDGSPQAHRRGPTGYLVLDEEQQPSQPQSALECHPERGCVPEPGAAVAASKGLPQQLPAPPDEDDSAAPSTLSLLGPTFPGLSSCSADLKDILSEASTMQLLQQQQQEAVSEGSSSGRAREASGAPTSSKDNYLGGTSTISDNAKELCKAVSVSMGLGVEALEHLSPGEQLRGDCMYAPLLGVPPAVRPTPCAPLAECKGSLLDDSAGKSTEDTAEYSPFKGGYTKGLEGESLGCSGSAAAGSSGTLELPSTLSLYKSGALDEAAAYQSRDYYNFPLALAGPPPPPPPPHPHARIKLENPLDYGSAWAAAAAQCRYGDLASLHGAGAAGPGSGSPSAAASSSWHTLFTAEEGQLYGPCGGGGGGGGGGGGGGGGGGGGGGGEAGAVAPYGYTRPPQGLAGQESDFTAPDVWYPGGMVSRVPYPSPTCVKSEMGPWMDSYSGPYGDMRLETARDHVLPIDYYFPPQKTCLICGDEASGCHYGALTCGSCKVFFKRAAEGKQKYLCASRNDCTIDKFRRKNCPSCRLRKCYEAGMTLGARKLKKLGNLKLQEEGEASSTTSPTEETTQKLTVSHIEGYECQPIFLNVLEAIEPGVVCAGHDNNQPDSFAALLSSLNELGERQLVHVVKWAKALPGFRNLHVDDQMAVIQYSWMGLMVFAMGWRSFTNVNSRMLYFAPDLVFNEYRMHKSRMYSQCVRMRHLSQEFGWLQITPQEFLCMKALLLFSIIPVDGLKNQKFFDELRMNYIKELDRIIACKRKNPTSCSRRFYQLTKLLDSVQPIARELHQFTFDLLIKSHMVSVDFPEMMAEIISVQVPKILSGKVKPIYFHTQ

CCOC(=O)/C=C(C)/C=C/C[C@@H](C)CCCC(C)C
inactive: [1] | [2] | [3] | [4] | [5] | [6] | [7] | [8] | [9] | [10]

CCNc1nc(NC(C)C)nc(OC)n1
inactive: [11] | [3] | [4] | [5] | [6] | [12] | [9] | [13] | [14] | [15]

O=[N+]([O-])c1cccc2c([N+](=O)[O-])cccc12
inactive: [3] | [4] | [5] | [6] | [7] | [12] | [17] | [14] | [15]
active: [16] 61.4 µM | [13] 10.9 µM

C(CCOCC1CO1)COCC1CO1 (stereo unspecified)
inactive: [1] | [3] | [4] | [6] | [7] | [9] | [18] | [10] | [14] | [15]

C=CCC1=C(C)[C@@H](OC(=O)[C@@H]2[C@@H](C=C(C)C)C2(C)C)CC1=O
inactive: [3] | [4] | [7] | [12] | [10] | [14]
active: [1] 24.3 µM | [9] 48.6 µM

CCCSP(=O)(OCC)Oc1ccc(Br)cc1Cl (stereo unspecified)
not listed: [1] | [2] | [10] | [11] | [12] | [16] | [17] | [19]
inactive: all other assays above

COP(=S)(OC)Oc1c(Cl)cc(C)cc1Cl
not listed: [2] | [10] | [15] | [16] | [17] | [18]
inactive: all other assays above

CN1C(=S)CN=C(c2ccccc2)c2cc(Cl)ccc21
not listed: [1] | [12] | [16] | [17]
inactive: all other assays above

CC1(C(=O)Nc2ccc(O)c(Cl)c2Cl)CCCCC1
active: [5] 43.3 µM | [6] 43.3 µM
inactive: [11] | [3] | [4] | [7] | [9] | [13] | [18]

CCCSP(=S)(OCC)Oc1ccc(Cl)cc1Cl (stereo unspecified)
not listed: [2] | [8] | [10] | [11] | [15] | [16] | [17] | [19]
inactive: all other assays above

CCN(CC)c1nc(C)cc(OP(=S)(OC)OC)n1
not listed: [2] | [7] | [11] | [12] | [13] | [14] | [16] | [17]
inactive: all other assays above

CCCCN(CCCCO)N=O
not listed: [1] | [2] | [7] | [10] | [16] | [17]
inactive: all other assays above

CCOP(=O)(N=C1SCCS1)OCC
not listed: [2] | [12] | [13] | [16] | [17]
inactive: all other assays above

Reference: PubChem BioAssay (Tox21)
